Source: PubChem (National Center for Advancing Translational Sciences (NCATS))
Compounds with a hit are over-represented: about 7.5% of the library has one in this group of screens.
ELG1 genotox = qHTS screen for small molecules that induce genotoxicity in human embryonic kidney (HEK293T) cells expressing luciferase-tagged ELG1 | HEK293T ELG1-luciferase reporter, luminescence, 16 h | Potency, µM (highest dose often 46 µM), for inactives: top-dose activity change, positive = activation, hits mostly activators | hit rate 1.3% among 330,000; further: % of control where 0% means no effect; nearly all actives have a fitted effect of over 60% in size
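16 hr compound incubation (37 °C, 5% CO2) of HEK293T cells carrying luciferase-tagged ELG1; luciferase then measured by ONE-Glo luminescence after 30 min at RT.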
FLuc counter = qHTS profiling assay for firefly luciferase inhibitor/activator using purifed enzyme and Km concentrations of substrates (counterscreen for miR-21 project) | Potency, µM (titrated, usually from 57.5 µM), inactives show at the highest dose activity change, negative = inhibition, usual class: inhibitors | hit rate 6.9% among 360,000 | purified FLuc, Km substrates, luminescence inhibition | Luciferin 4-monooxygenase (Photinus pyralis), P08659;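 further: plate controls were vehicle for no effect and reference inhibitor for full effect; nearly all actives have a fitted effect of over 55% in size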
Target sequence (P08659 whole entry, looked up): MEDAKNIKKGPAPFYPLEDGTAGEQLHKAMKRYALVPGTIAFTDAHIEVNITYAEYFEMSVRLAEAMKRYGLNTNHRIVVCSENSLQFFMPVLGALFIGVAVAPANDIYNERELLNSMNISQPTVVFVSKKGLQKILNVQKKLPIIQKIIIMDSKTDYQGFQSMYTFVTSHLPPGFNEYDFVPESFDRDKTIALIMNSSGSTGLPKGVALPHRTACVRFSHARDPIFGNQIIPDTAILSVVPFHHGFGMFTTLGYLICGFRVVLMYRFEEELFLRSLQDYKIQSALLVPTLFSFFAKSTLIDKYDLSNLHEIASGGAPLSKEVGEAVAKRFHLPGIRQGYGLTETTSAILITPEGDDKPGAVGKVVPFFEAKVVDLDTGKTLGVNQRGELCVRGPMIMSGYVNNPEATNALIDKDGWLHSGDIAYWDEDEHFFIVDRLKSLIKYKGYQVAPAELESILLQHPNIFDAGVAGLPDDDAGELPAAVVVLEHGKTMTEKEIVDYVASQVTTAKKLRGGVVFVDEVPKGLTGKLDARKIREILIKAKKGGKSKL
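Purified P. pyralis luciferase, 10 nM final, with Km-level 10 uM D-luciferin and 10 uM ATP in 50 mM Tris acetate pH 7.5, 10 mM Mg acetate, 0.01% Tween-20, 0.05% BSA; 6-point qHTS titration about 60 µM downward; luminescence read.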
KinaseGlo FLuc = Counterscreen for Luciferase (Kinase-Glo TM) Inhibition. Potency, µM (titrated, usually from 38.3 µM), for the others: top-dose activity change, negative = inhibition, actives largely listed as inhibitors. Kinase-Glo luciferase, ATP luminescence, 8 min. hit rate 0.28% among 200,000. Luciferin 4-monooxygenase (Photuris pensylvanica), Q27757; further: on the % scale 0 is the no-effect control and ±100 the full control effect; nearly all actives have a fitted effect of over 60% in size
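Compound is pinned into ATP-containing buffer (10 uM ATP, imidazole pH 7.2, 7 mM MgCl2). Kinase-Glo luciferase reagent is then added. Light output is recorded following an 8-min room-temperature incubation.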
NPC1 prom act = qHTS Assay for NPC1 Promoter Activators | Huh7 NPC1 promoter luciferase reporter, 24 h | Potency, µM (top dose mostly 9.22 µM), without a hit: at the top dose activation, actives largely listed as activators | hit rate 2.4% among 320,000; further: % of control where 0% means no effect; nearly all actives have a fitted effect of over 60% in size
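Huh7 reporter cells (NPC1 promoter driving luciferase) are dosed with compound for 24 h at 37 °C, 5% CO2; luciferase detection reagent is then added and luminescence measured after 10 min at ambient temperature.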
Rab9 prom act = qHTS Assay for Rab9 Promoter Activators; Huh7 Rab9 promoter-luciferase reporter, luminescence, 24 h; Potency, µM (top dose mostly 9.22 µM), for inactives: at the top dose activation, negative = inhibition, usual class: activators; hit rate 2.8% among 320,000; AID 485297, 2010; further: % of control where 0% means no effect; nearly all actives have a fitted effect of over 60% in size
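Using Huh7 cells stably transfected with Rab9 promoter–luciferase, compounds were incubated 24 h at 37 °C, 5% CO2; luciferase luminescence was read 10 min after reagent addition.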
SMN2 splice enh = qHTS Assay for Enhancers of SMN2 Splice Variant Expression; HEK293 SMN2-luciferase splicing reporter, luminescence, 30-36 h; hit rate 2.8% among 210,000; Potency, µM (highest dose often 46.1 µM), for the others: top-dose activity change, positive = activation, hits mostly activators; further: % of control where 0% means no effect; nearly all actives have a fitted effect of over 55% in size
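HEK293 cells carry an SMN2 minigene-luciferase reporter in which exon 7 inclusion puts luciferase in frame. Cells were seeded at 2000 cells/well, attached for 10-12 hours, then exposed to compounds for 30-36 hours at 37C before ONE-Glo luminescence.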
Starred values were filed as active, the others as inactive; ? = inconclusive; nt = no result shown; [ ] = remark or other dose. The call rests on the fitted dose curve; in most records, active means well fitted curve in the direction sought with a large enough effect; inconclusive means small, poorly fitted or top-dose-only effect, or another doubt; inactive means no such curve, though single readings can be large; an effect the other way counts as inactive or inconclusive. Potency means the concentration at half of the fitted maximal effect.

SMILES	ELG1 genotox	FLuc counter	KinaseGlo FLuc	NPC1 prom act	Rab9 prom act	SMN2 splice enh
CCCCOCCOCCOCc1cc2c(cc1CCC)OCO2	nt	nt	nt	nt	nt	2%
CCn1c(=O)c2c(n3c(=S)[nH]nc13)-c1ccccc1CC21CCCCC1	5%	15µM*	2%	-5%	2%	-18%
CCc1ccc(-n2c(SCc3ccccc3Cl)nc3[nH]ncc3c2=O)cc1	nt	-8%	nt	nt	nt	nt
O=C(NCc1csc(-c2ccccc2)n1)c1cc(F)cc2c1OCOC2	19%	19µM*	nt	?	?	nt
NC(=O)C1CCN(c2nc(-c3ccc4ccccc4c3)cs2)CC1	6%	12µM*	nt	2µM*	?	nt
COC(=O)Cc1ccc(NC(C)=O)cc1	5%	0%	nt	7%	-4%	nt
C/C(=N/OCO/N=C(/C)c1ccc(F)cc1)c1ccc(F)cc1	5%	3%	3%	0%	10%	8.9µM*
CN(C)C(=O)/N=N/C(=O)N(C)C	nt	nt	-10%	6%[46.1 µM]	-6%[46.1 µM]	-9%
COc1ccc(OC)c(/C=N\NC(=O)c2cc3c(ccc4ccccc43)o2)c1	-9%	-14%	nt	2%	4%	nt
Cc1ccc(N(C)C(=O)c2ccc(CNc3c(N4CCC(C)CC4)c(=O)c3=O)cc2)cc1	-6%	8%	nt	-3%	-6%	nt
COc1ccc(-c2ccc(SCC(=O)Nc3cccc(C(C)=O)c3)nn2)cc1OC	-15%	6µM*	-12%	23%	30%	nt
Cc1cc(C)c(NC(=O)c2sc3nc(C)cc(C)c3c2N)c(C)c1	nt	-4%	nt	nt	nt	-2%
Cn1c(NCc2ccc(Cl)cc2)nc2ccccc21	?	9.5µM*	-2%	2.5µM*	3.5µM*	11µM*
O=C(Oc1coc(CSc2ncccn2)cc1=O)c1ccccc1[N+](=O)[O-]	-16%	6.7µM*	?	-5%	3%	5%
Cc1cc(C)c(S(=O)(=O)NCCSCc2ccco2)c(C)c1	-3%	6%	nt	0%	-5%	nt
Cc1ccccc1C(=O)Nc1nnc(S(=O)(=O)N2CCCc3ccccc32)s1	nt	2%	nt	nt	nt	nt
COc1cc(/C=N/Nc2nc3ccccc3s2)cc([N+](=O)[O-])c1O	4%	11µM*	nt	?	22%	nt
CCCCOc1ccc(C(=O)Nc2cc(C)c(OCC(=O)N3CCOCC3)c(C)c2)cc1	-6%	2.1µM*	6%	14%	0%	-68%
Cc1ccccc1-c1nnc(SCC(=O)Nc2cccnc2Cl)o1	2.1µM*	nt	nt	nt	nt	nt
Cc1ccc(CN=C2Nc3ccccc3CS2)cc1	2.6µM*	0.6µM*	-11%	0.5µM*	0.45µM*	7.9µM*
CC1CN(C(=O)c2cc3ccccc3oc2=O)CC(C)O1 (configuration not stated)	2%	3%	-5%	-4%	3%	6%
O=C(N/N=C/c1ccc(O)c(O)c1)c1cc(-c2ccccc2)nc2ccccc12	3%	15µM*	nt	-8%	0%	nt
Cc1ccc2nc(-c3ccc(NC(=O)C4CCCO4)cc3)[nH]c2c1 (configuration not stated)	?	0.6µM*	-12%	0.28µM*	0.32µM*	0.56µM*
O=[N+]([O-])c1ccc(N/N=C/c2ccccc2)c(F)c1	?	11µM*	-1%	?	?	22µM*
COc1ccc(-c2nc(CN3CCC(C(=O)NCCCOC(C)C)CC3)c(C)o2)cc1OC	nt	1%	nt	nt	nt	8%
COc1ccccc1NC(=O)c1cnc(SCC(=O)NCC2CCCO2)n(C)c1=O (configuration not stated)	6%	5.4µM*	nt	-2%	-1%	nt
Cc1cccc(NC(=O)c2ccc3c(c2)OCCO3)c1C	?	15µM*	nt	-45%	3.2µM*	nt
Cn1nnc2c(N3CCN(c4cccc(Cl)c4)CC3)ncnc21	nt	2%	nt	nt	nt	nt
